Bioassay records (PubChem BioAssay)
SW480 rerep: induces DNA re-replication in SW480 colon adenocarcinoma cells; SW480 DNA re-replication, Hoechst DNA content imaging, 48 h; Potency, µM (doses to about 46.1 µM), inactives show at the top dose re-replication activation, actives largely listed as activators; hit rate 1.8% among 340,000; further: % of control where 0% means no effect; nearly all actives have a fitted effect of over 55% in size
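Readout is total intensity of Hoechst-stained nuclei, excited at 405 nm and collected at 500-530 nm. Compound treatment lasted 48 hr at 37 C in 5% CO2 before staining.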
KB-3-1 cytotox: KB-3-1 parental cell cytotoxicity; KB-3-1 viability, CellTiter-Glo ATP luminescence, 72 h; Potency, µM (series often up to 46.1 µM), usual class: cytotoxic; hit rate 1.4% among 400,000; AID 1347075; further: on the % scale 0 is the no-effect control and ±100 the full control effect; nearly all actives have a fitted effect of over 60% in size
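Screening of KB-3-1 cells (DMEM, 10% FBS, phenol-red free) ran from lowest to highest compound concentration; after 72 h at 37 °C viability was read luminescently and curves fitted.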
HT1080NT lethal: kills 2HG-producing HT-1080-NT fibrosarcoma cells. HT-1080-NT fibrosarcoma viability, CellTiter-Glo ATP luminescence, 48 h. Potency, µM (series often up to 46.1 µM), inactives show at the highest dose activity, negative = less viability, most hits filed as cytotoxic. hit rate 1.6% among 360,000. AID 686970;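 further: NT is the 2HG producing partner of a matched IDH1 knockdown line; 0% = DMSO-treated cells and -100% = media-only wells without cells; nearly all actives have a fitted effect of over 55% in size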
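HT-1080-NT fibrosarcoma cells (2HG-overproducing), 750 cells/well in RPMI with 5% FBS, dosed after 2 h and incubated 48 h at 37C. CellTiter-Glo luminescence normalized to DMSO and no-cell wells; concentration-response curves fitted and classed.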
KB-V1 MDR tox: KB-V1 MDR subline cytotoxicity. KB-V1 MDR cells viability, CellTiter-Glo, 72 h. Potency, µM (series often up to 46.1 µM), actives largely listed as cytotoxic. hit rate 3.4% among 400,000; further: on the % scale 0 is the no-effect control and ±100 the full control effect; nearly all actives have a fitted effect of over 60% in size
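Cytotoxicity toward P-gp-expressing KB-V1 cells was determined as loss of CellTiter-Glo luminescence after 72 h at 37 degrees C. Compounds were tested in quantitative HTS format across a concentration range, with curves fitted to normalized data.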
MCF10A rereplic: inducers of DNA re-replication in MCF 10A breast cells. AID 624296. MCF 10A DNA re-replication, Hoechst nuclear intensity, 48 h. Potency, µM (series often up to 46.1 µM), inactives show at the top dose activity, positive = re-replication, actives largely listed as activators. hit rate 2.9% among 350,000; further: % of control where 0% means no effect; nearly all actives have a fitted effect of over 50% in size
HT1080 IDH1KD tx: toxicity to HT-1080 IDH1 knockdown cells (counter line); HT-1080 IDH1 knockdown viability, ATP luminescence, 48 h; Potency, µM (doses to about 46.1 µM), without a hit: top-dose activity, negative = toxicity, hits mostly cytotoxic; hit rate 2% among 360,000;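 further: 0% = DMSO wells and -100% = cell-free medium wells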
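% activity derives from luminescence (CellTiter-Glo), normalised to DMSO and no-cell wells. HT-1080-IDH1KD cells, 750/well, had 48 h compound exposure at 37 °C.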
* hit, by the source's call; i = inactive; ? = inconclusive; . = not tested or not shown; [ ] = remark or other dose. The list is not random: actives were taken first. Their share in the collection is about 7.9%. The call rests on the fitted dose curve; in most records, active means well fitted curve in the direction sought with a large enough effect; inconclusive means small, poorly fitted or top-dose-only effect, or another doubt; inactive means no such curve, though single readings can be large; an effect the other way counts as inactive or inconclusive. Potency means the concentration at half of the fitted maximal effect.

SMILES	SW480 rerep	KB-3-1 cytotox	HT1080NT lethal	KB-V1 MDR tox	MCF10A rereplic	HT1080 IDH1KD tx
CSCCC(NS(=O)(=O)c1ccc(Cl)cc1)C(=O)OCC(=O)c1c(C)[nH]c2ccccc12 (stereo not given)	16.9%	?	-13.1%	14.6µM*	11.6µM*	-24.8%
Cc1ccc(/C(N)=N/OC(=O)C23CC4CC(CC(C4)C2)C3)cc1	0.7%	?	15.9%	?	18.4µM*	5.5%
COc1cccc(C2=CC(c3cc(Br)ccc3F)n3nnnc3N2)c1 (stereo not given)	.	13µM*	.	i	.	.
CCCOc1ccc(-c2nc3c(c(=O)[nH]c(=O)n3Cc3ccccc3)n2CCO)cc1OCC	?	i	-21.1%	i	-4.4%	-0.9%
COCCNc1nc(NCCOc2ccccc2)c2sc(-c3ccccc3)cc2n1	.	i	14.6µM*	?	.	23.1µM*
CCNC(=S)Nc1ccc(N(c2ccccc2)C(C)C)cc1	9.3%	20.6µM*	?	13µM*	?	?
Cn1nc([N+](=O)[O-])nc1Sc1nnc(-c2ccccc2)o1	4.11µM*	?	?	i	?	?
COC(=O)CCc1c(C)c(C(=O)c2cc(OC)c(OC)c(OC)c2)c2ccccn12	10.3µM*	i	?	i	?	?
COc1ccccc1NS(=O)(=O)c1cc(NC(=O)COc2ccccc2F)ccc1N1CCOCC1	-0.3%	i	2.8%	4.61µM*	0.0%	1.7%
Cc1cc(Cl)c(S(=O)(=O)Nc2ccc(S(=O)(=O)N3CCOCC3)cc2)cc1OCC(N)=O	-68.4%	i	0.3%	i	14.3%	-0.3%
C(=Nc1cnc2ccccc2c1)c1ccc2ccccc2n1	.	i	.	i	.	.
C/C(=N\Nc1nc2ccccc2s1)c1ccc(Br)s1	-6.1%	i	?	?	?	?
CC1(C)CC(=O)C2=C(C1)NC(Nc1nc3ccccc3o1)=NC2c1ccccc1Cl (stereo not given)	.	i	.	i	.	.
O=C(Nc1ccc(S(=O)(=O)Nc2cnc3ccccc3n2)cc1)c1ccc(F)cc1	7.31µM*	i	-3.0%	i	-4.8%	-27.4%
CC(C)OCCCn1c(SCC(=O)Nc2ccc(F)cc2)nc2c(sc3ccccc32)c1=O	.	i	.	i	.	.
O=c1c(Cl)c(Cl)cnn1Cc1ccccc1Cl	?	?	?	i	5.8µM*	18.4µM*
CC(Nc1nc(-c2cccnc2)nc2ccccc12)c1ccc(F)cc1 (stereo not given)	3.7%	?	-26.9%	18.4µM*	?	?
C=CCn1c(-c2cc(-c3ccccc3)sc2N)n[nH]c1=S	-2.6%	i	9.7%	i	0.0%	16.4%
Cc1cc(C)nc(Nc2nc(=O)c3ccccc3s2)n1	-5.0%	i	10.4%	?	-1.6%	18.7%
N#Cc1c(-c2ccc(Cl)cc2)n(O)c2ccccc12	8.2µM*	7.31µM*	10.3µM*	3.66µM*	3.66µM*	14.6µM*
Cc1cc(Br)ccc1OCCCCN1CCC(C)CC1	?	i	-28.3%	?	7.31µM*	-22.6%
O=[N+]([O-])c1cc(-n2cnnn2)ccc1N1CCC(Cc2ccccc2)CC1	?	i	-3.3%	23.1µM*	23.8%	-14.5%
O=C(N/C(=C\c1cccc(Br)c1)C(=O)N1CCOCC1)c1ccco1	0.4%	i	18.3%	i	-10.3%	18.3%
Cc1cc2c(cc1C)C(c1ccccc1Br)CC(=O)N2 (stereo not given)	?	18.4µM*	-5.3%	23.1µM*	?	-8.7%
CCOc1[nH]n(-c2ccccc2)c(=O)c1C=Nc1ccc(OC)cc1	-7.8%	i	-8.0%	i	-2.8%	-14.4%
SMILES	SW480 rerep	KB-3-1 cytotox	HT1080NT lethal	KB-V1 MDR tox	MCF10A rereplic	HT1080 IDH1KD tx
C=CCN(c1ccccc1OC)S(=O)(=O)c1cccc(C(=O)OCC(=O)c2c[nH]c3ccccc23)c1	?	?	1.0%	11.6µM*	-40.9%	-12.8%
COc1ccc(-n2c(-c3ccc(Cl)cc3)c[n+]3c2CCc2ccccc2-3)cc1	29.8%	?	23.1µM*	i	10.3%	8.2µM*
O=C(N/N=C/c1sc(=O)[nH]c1-[n+]1ccccc1)c1ccccc1[O-]	20.9%	i	10.0%	i	0.0%	9.7%
CC(C)(C)c1ccc(C(=O)Nc2ccc(S(=O)(=O)Nc3cnc4ccccc4n3)cc2)cc1	11.3%	i	?	i	?	?
CC(C)C[C@H]1CNC(=S)N1C[C@H]1CCCN1C[C@H](Cc1ccccc1)N1C[C@H](Cc2ccc(O)cc2)N(CC2CCCCCC2)C1=S	.	?	20.6µM*	?	.	14.6µM*
Cc1ccc2nc(N3C(=O)C(O)=C(C(=O)c4ccco4)C3c3cccs3)sc2c1 (stereo not given)	?	i	?	13µM*	20.6µM*	?
COc1ccccc1CNC(=O)CN(C)c1nn2c(=O)cc(C)nc2s1	.	i	.	i	.	.
CCCS(=O)(=O)N1CC(=O)N(c2cccc(F)c2)C(C)(C(=O)NC2CCCCCC2)C1 (stereo not given)	.	i	.	i	.	.
CCc1nc2ccc(C(=O)NCCCN3CCN(c4ccc(F)cc4)CC3)cc2nc1CC	4.5%	?	?	i	?	?
CC(Nc1nc(-c2ccccc2O)nc2ccccc12)c1ccccc1 (stereo not given)	?	i	?	i	20.6µM*	?
CCc1ccccc1Oc1nc(NC(C)C)nc2ccsc12	.	i	-0.5%	i	.	-14.5%
CCN(c1ccccc1)S(=O)(=O)c1cc(C(=O)OCC(=O)c2c(N)n(C)c(=O)n(C)c2=O)ccc1C	-4.6%	i	-2.7%	i	5.9%	-2.9%
CCOC(=O)CSc1nc2c(c(=O)[nH]1)C(C)(CC)Cc1ccccc1-2 (stereo not given)	?	?	?	?	?	5.8µM*
Cc1cc(C)c(NS(=O)(=O)c2cc(-c3cnc(C4CC4)o3)ccc2C)c(C)c1	.	i	.	i	.	.
